Source: PubChem BioAssay (NCATS)
Values without a mark were called inactive. The source made the active and inactive calls. The call rests on the fitted dose curve; in most records, active means well fitted activation curve with a large enough effect; inconclusive means small, poorly fitted or top-dose-only effect; inactive means no such curve, though single readings can be large or run the other way.

Target: Cytochrome P450 3A4 (Homo sapiens) (UniProt P08684)
Test: qHTS Assay for Activators of Cytochrome P450 3A4 (AID 885); further: nearly all actives have a fitted effect of over 65% in size
Details: recombinant CYP3A4, Luciferin-PPXE luminescence, 60 min; series mostly up to 57.1 µM; activity change, positive = activation: at the top concentration
Experimental: NIH Molecular Libraries Screening Centers Network [MLSCN]
NIH Chemical Genomics Center [NCGC]
The P450 gene superfamily is involved in the metabolism and clearance of xenobiotics. This assay used human CYP3A4 to measure the dealkylation of luciferin-6' phenylpiperazinylyl (Luciferin-PPXE; […]) to luciferin. The luciferin is then measured by luminescence after the addition of a luciferase detection reagent. Luciferin-PPXE concentration in the assay was equal to its KM for CYP3A4. Inhibitors and some substrates limit the production of luciferin, and decrease measured luminescence; activators increase the production of luciferin and luminescence.
NCGC Assay Protocol Summary:
Two uL of enzyme and substrate mix (final concentrations: 20nM CYP3A4, 25uM Luciferin-PPXE, 200mM KPO4) were dispensed into a white, solid bottom 1536-well microtiter plate. 23nL of compound was transferred by a pin tool. The plate was incubated at RT for 10 min. Two uL of an NADPH regeneration solution (Promega supplied reagent) was dispensed and the reaction was allowed to continue for 60 min at RT. Then the reaction was stopped by reconstituted luciferin detection buffer. After another 20 min of incubation the plate was read on the ViewLux (Perkin Elmer) at 60 sec exposure and 2x2 binning. This protocol was carried out with Promega-Glo reagents and further information can be found at http://www.promega.com/tbs/tb325/tb325.pdf. Data were normalized to the to AC100 inhibition (57 uM ketoconazole).
Keywords: P450, CYP2D6, Luciferase, MLSMR, MLSCN, NIH Roadmap, qHTS, NCGC

Chain of Cytochrome P450 3A4 (Homo sapiens) (P08684 whole entry, looked up): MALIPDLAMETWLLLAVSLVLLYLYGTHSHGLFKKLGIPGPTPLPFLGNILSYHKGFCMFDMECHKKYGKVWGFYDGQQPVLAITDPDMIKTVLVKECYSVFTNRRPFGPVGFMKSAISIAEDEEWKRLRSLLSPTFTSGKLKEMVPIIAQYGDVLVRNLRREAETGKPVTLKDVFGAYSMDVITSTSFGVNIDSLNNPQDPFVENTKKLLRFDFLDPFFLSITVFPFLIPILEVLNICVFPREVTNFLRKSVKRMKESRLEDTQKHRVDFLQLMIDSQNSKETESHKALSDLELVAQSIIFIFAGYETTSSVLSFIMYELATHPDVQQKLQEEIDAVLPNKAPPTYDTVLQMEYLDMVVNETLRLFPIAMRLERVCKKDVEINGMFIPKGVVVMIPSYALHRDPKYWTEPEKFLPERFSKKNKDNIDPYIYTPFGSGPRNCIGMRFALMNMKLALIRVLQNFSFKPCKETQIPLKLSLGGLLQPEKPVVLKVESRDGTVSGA

In order of falling “activity change, positive = activation” value:
1. COC(C)(C)CCCC(C)C/C=C/C(C)=C/C(=O)OC(C)C (stereo not drawn)  -30.6%
2. Cc1nc(-c2ccc(-c3ccc(C(=O)N4CCc5cc6c(cc54)C4(CCN(C)CC4)CO6)cc3)c(C)c2)no1  -31.8%
3. c1cc2ccc3cccc4ccc(c1)c2c34  -35.5%
4. CC(C)(O)C(=O)Nc1ccc([N+](=O)[O-])c(C(F)(F)F)c1  -40%
5. Nc1ccccc1N  -40.6%
6. O=c1cccc2n1CC1CNC[C@H]2C1  -41.8%
7. CCCCCC[C@H]1C(=O)O[C@H](C)[C@H](NC(=O)c2cccc(NC=O)c2O)C(=O)O[C@@H](C)[C@@H]1OC(=O)CC(C)C  -43.7%
8. O=S(=O)(c1ccc(Cl)cc1)c1ccc(Cl)cc1  -46.3%
9. CCOP(=O)(NC(C)C)Oc1ccc(SC)c(C)c1 (stereo not drawn)  -46.4%
10. CCCCOC(=O)c1ccccc1C(=O)OCc1ccccc1  -47.3%
11. CCCCc1ccc(C(=O)O)nc1  -49.7%
12. CCCN1CCO[C@@H]2c3cc(O)ccc3OC[C@@H]21  -50.2%
13. CCCN1CCO[C@@H]2c3cc(O)ccc3OC[C@H]21  -51.7%
14. O=C(O)Cc1cnc[nH]1  -51.9%
15. CC(C)Oc1cccnc1N(C)C1CCN(Cc2ccccc2)CC1  -53.1%
16. Nc1ccc(Cl)cc1N  -53.5%
17. O=[N+]([O-])c1c2ccccc2cc2ccccc12  -54%
18. COc1ccc2c(c[n+](C)c3c4cc5c(cc4ccc23)OCO5)c1OC  -59.2%
19. COc1cc2c(cc1OC)[C@@H]1C(=O)c3ccc4c(c3O[C@@H]1CO2)C=CC(C)(C)O4  -65.8%
20. CC[C@@H]1C(=O)OC[C@@H]1Cc1cncn1C  -77.1%
21. CC1=NN=C(c2ccc(N)cc2)c2cc3c(cc2C1)OCO3  -83.8%
22. Cc1nccc2c1[nH]c1ccccc12  -84.8%
23. COc1ccc(C(=O)c2c(C)n(CCN3CCOCC3)c3cc(I)ccc23)cc1  -89.5%
24. CC(C)c1ccc2c(c1)c(SC(C)(C)C)c(CC(C)(C)C(=O)O)n2Cc1ccc(Cl)cc1  -94.6%

With c1ccc2sc(C3(N4CCCCC4)CCCCC3)cc2c1 the outcome was “inactive”.
With C[C@]12N[C@H](Cc3ccccc31)c1ccccc12 the outcome was “inactive”.
For NCCc1c[nH]c2ccc(O)cc12, the outcome was “inactive”.

CC[C@@]1(O)C(=O)OCc2c1cc1n(c2=O)Cc2cc3ccccc3nc2-1 was tested, and the “activity change, positive = activation” value was -65.2% [at 25.6 µM].
